HEK293 cAMP cs: counter-screen for TSHR agonists: cAMP increase in parental HEK293. parental HEK293 CNG cAMP sensor, membrane potential fluorescence. Potency, µM (doses to about 57.1 µM), without a hit: at the highest dose activation, usual class: activators. 2.5% of 73,000 active. AID 938; note: % of control where 0% means no effect; nearly all actives have a fitted effect of over 55% in size
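Counterscreen for endogenous-receptor signalling: CNG-channel HEK 293 cells report cAMP rise by membrane depolarization. After 60 min dye equilibration with 100 uM RO 20-1724, compounds incubated 30 min before bottom-read fluorescence at 590 nm.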
FLuc inh: inhibitors of firefly luciferase; P08659; purified firefly luciferase, luminescence, 8 min; Potency, µM (doses to about 57.1 µM), inactives show at the highest dose activity change, negative = inhibition, most hits filed as inhibitors; 2.2% of 72,000 active; AID 411; note: % is set by controls: 0 for no effect and ±100 for the full control effect; nearly all actives have a fitted effect of over 40% in size
Target sequence (P08659 whole entry, looked up): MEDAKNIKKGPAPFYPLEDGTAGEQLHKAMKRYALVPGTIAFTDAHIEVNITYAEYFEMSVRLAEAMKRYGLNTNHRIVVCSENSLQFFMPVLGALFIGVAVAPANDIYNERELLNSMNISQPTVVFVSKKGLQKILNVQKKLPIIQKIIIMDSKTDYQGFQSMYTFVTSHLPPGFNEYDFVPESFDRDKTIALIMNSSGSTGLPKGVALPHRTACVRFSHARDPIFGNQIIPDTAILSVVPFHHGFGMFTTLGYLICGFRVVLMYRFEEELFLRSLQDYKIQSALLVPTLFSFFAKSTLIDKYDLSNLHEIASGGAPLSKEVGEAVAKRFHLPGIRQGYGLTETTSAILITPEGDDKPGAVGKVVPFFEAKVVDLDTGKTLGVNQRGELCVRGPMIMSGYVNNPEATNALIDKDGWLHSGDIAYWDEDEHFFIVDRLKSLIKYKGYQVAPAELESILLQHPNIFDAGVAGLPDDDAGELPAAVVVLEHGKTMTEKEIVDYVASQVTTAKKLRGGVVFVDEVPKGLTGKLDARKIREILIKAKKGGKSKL
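Substrate buffer containing 10 uM ATP (pH 7.2 imidazole, Mg2+, KCl, detergent, BSA) is dispensed, compound pinned in, then luciferase/luciferin detector mix added. After 8 min at ambient temperature, light output is measured.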
ERK AVP inh: inhibitors of vasopressin-stimulated ERK signaling pathway; HEK293-V1b, vasopressin-stimulated pERK AlphaScreen; Potency, µM (titrated, usually from 57.5 µM), without a hit: at the highest dose activity, negative = inhibition, hits mostly inhibitors; 0.99% of 72,000 active; note: % is set by controls: 0 for no effect and ±100 for the full control effect; nearly all actives have a fitted effect of over 55% in size
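V1b-HEK293 cells; cpd 30 min 37C; 25 nM vasopressin 5 min; lyse 10 min; AlphaScreen beads 5 hr RT. Normalized to DMSO basal and 25 nM vasopressin; AC50 by Hill fit.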
GBA activity: modulators of human glucocerebrosidase; P04062; purified enzyme, resorufin glucoside fluorescence (screen aimed at inhibitors), 20 min; Potency, µM; 1.1% of 48,000 active; AID 360; in the data active = potency below about 15 µM; inconclusive = mostly about 16 µM to 33 µM;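 note: the screen sought inhibitors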
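Wild-type enzyme at 0.2 nM final in 50mM citric acid/KH2PO4, 10mM sodium taurocholate, 0.01% tween-20, pH 5.9, with resorufin beta-D-glucopyranoside at 30 uM final. Compounds titrated, 20 min at RT, red fluorescence read; AC50 from titration.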
TSHR agonist: activates the human thyroid stimulating hormone receptor. HEK293-CNG-TSHR cells (CNG channel as cAMP sensor), membrane potential dye, cAMP. P16473. Potency, µM (series often up to 57.1 µM), inactives show top-dose activation, hits mostly activators. 0.48% of 73,000 active; active = well fitted activation curve with a large enough effect in the main read-out, with a control signal flat, not every such curve was filed as active; inconclusive = small, poorly fitted or top-dose-only effect, or a change in a side signal; inactive = no such curve, though single readings can be large or run the other way; % of control where 0% means no effect;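 note: the control signal comes from parental cells without the receptor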
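cAMP rise detected as CNG-channel membrane depolarization by fluorescent dye (emission 590 nm), 30 min after compound, following 60 min dye loading containing 100 uM RO 20-1724 at room temperature. Cells: TSHR/CNG HEK 293, with parental CNG HEK 293 as control.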
Bst PK mod: pyruvate kinase (B. stearothermophilus) modulation; AID 361; 1.2% of 51,000 active; purified pyruvate kinase, luminescence ATP production; ribose 5-phosphate activator present at AC10; Potency, µM; in the data active = potency below about 11 µM; inconclusive = mostly about 12 µM to 25 µM;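 the screen sought inhibitors and activators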;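 note: scaled between full activation by ribose 5 phosphate and full inhibition by luteolin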
Numbers without * were called inactive; i = inactive; ? = inconclusive; · = no result given; [ ] = dose if it differs, or a comment. The list is not random: actives were taken first. Their share in the collection is about 6.1%. Unless noted, calls come from the whole dose curve; as a rule, active = well fitted curve in the direction sought with a large enough effect; inconclusive = small, poorly fitted or top-dose-only effect, or another doubt; inactive = no such curve, though single readings can be large; an effect the other way counts as inactive or inconclusive. Potency is the fitted concentration of half-maximal effect.

SMILES	HEK293 cAMP cs	FLuc inh	ERK AVP inh	GBA activity	TSHR agonist	Bst PK mod
COc1ccc(N(C(=O)Cn2nnc3ccccc32)C(C(=O)NCc2ccco2)c2ccc(C)o2)cc1 (stereo not given)	27%	3%	-21%	>77	25µM*	>57
COc1ccc(-n2c(=O)c(-c3cccs3)nc3cncnc32)cc1	6%	1%[11.4 µM]	-19%	·	3%	·
O=C(c1ccco1)N1CCC2(CC1)CN(Cc1cc(C(F)(F)F)cc(C(F)(F)F)c1)C2	16µM*	1%[11.4 µM]	-22%	·	?	·
Cc1ccc(C(=O)Nc2nc3ccccc3c(=O)s2)cc1	12%	?	5%	>77	5%	6.8*
CC1Cc2c(-c3ccccc3)nc3c(c2CO1)CN(CCOc1ccccc1)CC3 (stereo not given)	5%[11.4 µM]	·	4%[11.5 µM]	·	2%[11.4 µM]	·
COc1ccccc1NC(=O)c1oc2ccc(C)cc2c1C	?	16µM*	20%	·	?	·
COc1ccc2c(c1)S/C(=C\C(=O)c1ccncc1)N2C	-9%	5µM*	-18%	·	-15%	·
CC(=O)OCCN(Cc1ccccc1)Cc1ccc2c(c1)OCO2	29%	1%	-28%	?	25µM*	>57
c1cncc(-c2csc(NCc3ccco3)n2)c1	11%	·	·	·	-2%	·
CC(C)(O)c1cc(=O)sc2nc3ccccc3n12	-4%	25µM*	16%	>77	-6%	i
CCn1c(SCC(=O)Nc2ccccc2N2CCCCC2)nc2c1c(=O)n(C)c(=O)n2C	16µM*	1%	-18%	>77	?	>57
Cn1cc(-c2nc3cncnc3n(Cc3ccc(F)cc3)c2=O)c2ccccc21	2%	0%[11.4 µM]	10%	·	3%	·
C[C@H](N)C1CCC(C(=O)Nc2ccncc2)CC1 (stereo not given in full)	?	-3%	-12%	·	?	·
O=c1ccn([C@H]2O[C@H](CO)[C@@H](O)[C@@H]2O)c(=O)[nH]1	-3%	1%[11.4 µM]	·	·	6%	·
COc1ccc(NC(=O)c2sc(SC)nc2N)cc1	-2%	-30%	-17%	>77	-4%	·
O=C(Nc1ccccc1N1CCN(c2ccccc2)CC1)C1CCCCC1	7.9µM*	0%	3%	>77	?	>57
Cn1nccc1C(=O)OCC(=O)Nc1nc(-c2ccccc2)cs1	6%	-11%	20µM*	>77	·	·
CCOC(=O)C1CCN(S(=O)(=O)c2cn(C)c(=O)n(C)c2=O)CC1	16µM*	-2%	·	·	?	·
CCn1cc(SCC(=O)NCc2ccc3c(c2)OCO3)c2ccccc21	?	2µM*	·	·	?	·
C/C(=N\O)c1ccc2c3c([nH]c2c1)CCCC3	-10%	16µM*	-3%	·	-28%	·
COc1ccc(CNc2ncnc3ccc(-c4cccc(C#N)c4)cc23)c(OC)c1	18%	-1%[2.29 µM]	5%	·	16%	·
N=C(N)SCc1cc(Cl)cc(Cl)c1O	8%[11.4 µM]	3%[11.4 µM]	4%[11.5 µM]	·	2%[11.4 µM]	·
CCOC(=O)C1=C(C)NC(=O)NC1/C(C)=C/c1ccccc1 (stereo not given)	9%	-1%	32µM*	·	6%	·
Cc1nonc1NC(=O)CSc1nnc(-c2ccoc2C)n1CC(C)C	13%	0%	-11%	>77	26%	>57
CCCC/C=C/C(NC(=O)OCc1ccccc1Cl)c1ccccc1 (stereo not given)	27%	·	28%	·	15%	·
SMILES	HEK293 cAMP cs	FLuc inh	ERK AVP inh	GBA activity	TSHR agonist	Bst PK mod
CCN(CC)c1ccc(NC(=O)c2ccco2)c(C)c1	-4%	-3%	-5%	>77	-4%	>57
C/C=C\C[C@H](C)[C@H](O)[C@H]1C(=O)N[C@@H](CC)C(=O)N(C)CC(=O)N(C)[C@@H](CC(C)C)C(=O)N[C@@H](C(C)C)C(=O)N(C)[C@@H](CC(C)C)C(=O)N[C@@H](C)C(=O)N[C@@H](C)C(=O)N(C)[C@@H](CC(C)C)C(=O)N(C)[C@@H](CC(C)C)C(=O)N(C)[C@@H](C(C)C)C(=O)N1C	1%[25.6 µM]	3%[25.5 µM]	6%[25.7 µM]	·	-11%[25.6 µM]	·
CCOC(=O)C1CCCN(C(=O)Cn2sc3nc(C)cc(C)c3c2=O)C1 (stereo not given)	4%	13µM*	?	·	1%	·
Cc1cccc(NC(=O)CN2C(=O)COc3ccc(Cl)cc32)c1	22%	-2%	22%	>77	15%	>57
COc1ccc(C2C3=C(CC(c4ccco4)CC3=O)Nc3ccccc3N2C(C)=O)cc1 (stereo not given)	7%	-1%	-16%	·	4%	·
Cc1cccc(OCc2nc(C#N)c(NCc3ccc4c(c3)OCO4)o2)c1	16µM*	-1%	-13%	>77	?	>57
CC(=O)N1CCC2(CC1)CCN(c1ccccn1)CC2	-4%	-1%[11.4 µM]	-12%	·	1%	·
Cc1cccc(NC(=O)c2sc3nc(-c4ccccc4)cn3c2C)n1	25µM*	-6%	-2%	>77	?	>57
Cn1c(CSc2ccccc2)c(C#N)c2ccccc21	25µM*	3%	34%	>77	?	>57
Cc1noc(C)c1S(=O)(=O)Nc1ccc(C(=O)NC2CCCCCC2)cc1	5%	-1%	9%	5.8*	-1%	>57
COCC(=O)Nc1nc2ccc(C)cc2s1	0%	20µM*	-16%	>77	-7%	i
CCCCc1ccc(-c2nc(N)n[nH]2)cc1	?	7.9µM*	-10%	·	?	·
Cc1ccccc1-c1nc(CN2CCC(C(=O)N3CCC(C(N)=O)CC3)CC2)c(C)o1	-8%[11.4 µM]	2%	4%	·	-2%	·
CO/N=C1/[C@H]2O[C@@H]2[C@@H](O)[C@H]2[C@H]1CCn1c(=O)n(-c3ccccc3)c(=O)n12	-8%[11.4 µM]	0%[11.4 µM]	1%[11.5 µM]	·	-1%[11.4 µM]	·
COc1ccc(-c2nc3cnc(Oc4cccc(Cl)c4)nc3n(C3CC3)c2=O)cc1	18%	1%[11.4 µM]	5%	·	5%	·
O=C1c2ccccc2C(=O)N1Cc1nc(-c2ccncc2)no1	14%	0%	-4%	>77	14%	>57
O=C1C=CC2=C3c4cc(O)c(O)cc4C[C@]3(O)COC2=C1	·	·	-4%	·	·	·
COc1ccccc1Nc1nc(-c2cccs2)cs1	1%	13µM*	?	·	1%	·
O=C(COc1ccccc1Cl)Nc1ccc2c(c1)OCCO2	?	10µM*	-29%	·	?	·
COc1cc2c(cc1OC)CN(C(=O)CC1CC3CCC1C3)CC2 (stereo not given)	-3%	13µM*	-5%	>77	6%	i
O=C(N[C@@H](c1ccccc1)[C@@H]1C[C@H]1C(=O)NCc1ccccc1)OCc1ccccc1	13µM*	·	14%	·	?	·

Compound activity: PubChem BioAssay, National Center for Advancing Translational Sciences (NCATS)
